# Data published in PubChem BioAssay.
# Values without a mark were called inactive. No rule for the calls is given here.
# Molecular target: Pantothenate synthetase (Mycobacterium tuberculosis (strain ATCC 25618 / H37Rv)) (UniProt P9WIL5)
# Experiment: Recombinant Mtb pantothenate synthetase (PanC) inhibitors, coupled enzyme, confirmatory (AID 375);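 also: 0% = full reaction with vehicle and 100% = no enzyme background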
# Conditions: coupled enzyme assay; at 10 µM, hits give high values
# Chain of Pantothenate synthetase (Mycobacterium tuberculosis (strain ATCC 25618 / H37Rv)) (P9WIL5 whole entry, looked up): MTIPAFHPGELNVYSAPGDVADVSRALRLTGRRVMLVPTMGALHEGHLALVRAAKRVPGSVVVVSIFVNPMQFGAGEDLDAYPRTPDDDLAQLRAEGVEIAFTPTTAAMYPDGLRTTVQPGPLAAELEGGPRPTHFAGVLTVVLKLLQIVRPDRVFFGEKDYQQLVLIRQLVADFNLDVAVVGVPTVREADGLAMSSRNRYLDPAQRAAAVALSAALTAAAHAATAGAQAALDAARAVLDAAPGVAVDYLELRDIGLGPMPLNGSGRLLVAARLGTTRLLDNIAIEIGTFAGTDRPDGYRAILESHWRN
row,Compound,inhibition
1,O=C(CCCCCn1c(=S)[nH]c2cc3c(cc2c1=O)OCO3)N1CCN(Cc2ccccc2)CC1,1%
2,CCOC(=O)c1ccc(NS(=O)(=O)c2ccc3c(c2)oc(=O)n3C)cc1,0%
3,CCCCCCn1c(SCCCC)nc2c1c(=O)[nH]c(=O)n2C,4%
4,O=c1[nH]c2ccc(S(=O)(=O)N3CCN(C4CCCCC4)CC3)cc2[nH]c1=O,1%
5,CCOC(=O)N1CCN(c2c(N3CCc4ccccc4C3)c(=O)c2=O)CC1,0%
6,CCC(C)NC(=O)C1(C)CCC(=O)N1Cc1ccccc1OC (stereo not given),10%
7,Cc1cc(C)c2c(N)c(C(=O)c3ccccc3)oc2n1,0%
8,CCCNC(=O)C1CCN(S(=O)(=O)c2ccc3nc4c(c(C(=O)O)c3c2)CCCCC4)CC1,0%
9,Clc1ccc(OCc2nnc(SCCN3CCCCC3)n2Cc2ccco2)cc1,0%
10,CC(C)(C)OC(=O)N1CCC(C(=O)N[C@H](Cc2ccccc2)C(=O)O)CC1,0%
11,COc1ccc(C2CC(c3ccccc3)Nc3nc(NC(=O)c4cccs4)nn32)cc1 (stereo not given),0%
12,CCOC(=O)N1CCN(c2c(NCCN(C)Cc3ccccc3)c(=O)c2=O)CC1,0%
13,CCn1c(C(=O)OC)cc2c1ccn2-c1ccc(F)cc1,0%
14,Cc1c(NC(=O)c2cnn3c2NC(c2ccco2)CC3C(F)(F)F)c(=O)n(-c2ccccc2)n1C (stereo not given),9%
15,CCn1nc(C(=O)OCC(=O)c2cc(C)n(Cc3cccs3)c2C)c2ccccc2c1=O,1%
16,COc1ccc2c3c(c(=O)oc2c1OCC(N)=O)CCCC3,2%
17,CCCc1c(O)nc(SCC(=O)NCCc2ccc(OC)c(OC)c2)[nH]c1=O,0%
18,COC(=O)Cc1csc(N)n1,0%
19,COCCn1c(-c2ccco2)nc2nc3ccccc3nc21,5%
20,CN1CC(=O)N(CC(=O)NCCc2ccc(F)cc2)c2ccccc2C1=O,0%

row,Compound,inhibition
1,Cc1cc(Cl)ccc1NC(=O)CSc1nnc(Cc2cccs2)n1Cc1ccco1,0%
2,C=CCSC1=C(C#N)C(c2ccccc2)CC(=O)N1 (stereo not given),0%
3,Cn1ccnc1SCC(=O)Nc1ccc2ccccc2c1,2%
4,S=c1[nH]ncn1-c1ccccn1,5%
5,O=C(NCc1ccccn1)c1ccc2nc(-c3ccco3)c(-c3ccco3)nc2c1,1%
6,CCOC(=O)c1ccc(NS(=O)(=O)c2cccc3nsnc23)cc1,8%
7,Clc1cccc(-c2nnc3sc(-c4ccccc4)nn23)c1,0%
8,Cc1cc(C(=O)COC(=O)C2COc3ccccc3O2)c(C)n1CC1CCCO1 (stereo not given),0%
9,C=CCNS(=O)(=O)c1ccc2nsnc2c1,0%
10,COC(=O)c1c(-c2cccs2)csc1NC(=O)CN1CCOCC1,0%
11,CSc1oc(-c2ccccc2)nc1S(=O)(=O)c1ccc(F)cc1,0%
12,C=CCC(Nc1ccco1)c1ccccc1 (stereo not given),1%
13,CCCCSc1nc2c(cnn2-c2ccc(F)cc2)c(=O)[nH]1,0%
14,O=C1CCCCCN1CSc1nc2ccccc2s1,0%
15,COCCOC(=O)c1cc(C(=O)c2cc(F)ccc2O)coc1=N,2%
16,COc1ccc(CCNC(=O)C2(C)CCC(=O)N2Cc2ccc3c(c2)OCO3)cc1OC (stereo not given),1%
17,CCOC(=O)Nc1cc(OCC)c(NC(=O)C2CC2)cc1OCC,0%
18,O=C(CSc1ncn[nH]1)NC1CC2CCC1C2 (stereo not given),0%
19,O=C(CC1CCS(=O)(=O)C1)Nc1ccc[nH]c1=O (stereo not given),2%
20,O=C(NC1CCCCC1)C(c1ccc(Cl)cc1)N(C(=O)c1cnccn1)c1ccc2c(c1)OCO2 (stereo not given),0%
